Our source for the binding signal values is article PMC7862700, “An all-to-all approach to the identification of sequence-specific readers for epigenetic DNA modifications on cytosine”.

Holding throughout (assay): DAPPL (digital affinity profiling via proximity ligation, sequencing); 10 mM Tris-HCl pH 7.5, 50 mM NaCl, 1 mM DTT, 4% glycerol, room temperature, 30 min; GST-TFs on glutathione beads, 16-mer random dsDNA library, 0.1% formaldehyde crosslink after washing; high values mean tight binding
Assay [1] addresses T1, FLI1 (Homo sapiens, UniProt Q01543 1-452).
T1 sequence: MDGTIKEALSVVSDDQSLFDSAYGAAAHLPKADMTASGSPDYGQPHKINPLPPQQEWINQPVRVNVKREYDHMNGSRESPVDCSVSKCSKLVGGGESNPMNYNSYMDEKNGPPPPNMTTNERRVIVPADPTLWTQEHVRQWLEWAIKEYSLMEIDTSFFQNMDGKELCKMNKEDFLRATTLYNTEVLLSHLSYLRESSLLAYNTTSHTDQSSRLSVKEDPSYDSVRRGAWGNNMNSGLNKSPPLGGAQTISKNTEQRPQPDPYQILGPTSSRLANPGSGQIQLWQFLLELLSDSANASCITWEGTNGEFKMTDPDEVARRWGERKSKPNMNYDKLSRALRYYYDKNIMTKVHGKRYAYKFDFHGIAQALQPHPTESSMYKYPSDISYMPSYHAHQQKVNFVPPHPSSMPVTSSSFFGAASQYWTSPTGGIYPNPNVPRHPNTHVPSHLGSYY
The following applies: protein: recombinant; tags: N-terminal GST; dsDNA, one strand shown. The method, boiled down: (§1)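 Yeast served to express human transcription factors as GST fusions, which were then captured on glutathione beads and labelled with DNA barcodes. Pooled with a tag-only sample, they were incubated with 200 nmole of a 16-mer random double-stranded DNA library for 30 min at room temperature in Tris/NaCl/DTT/glycerol buffer, washed, crosslinked with 0.1% formaldehyde, ligated by proximity, amplified by PCR and sequenced. Dividing each hexamer's read frequency for a factor by its frequency for the tag-only sample gives the binding signal.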

For assay [2], the target named is T2, ELK1 (Homo sapiens, UniProt P19419 1-428).
T2 sequence: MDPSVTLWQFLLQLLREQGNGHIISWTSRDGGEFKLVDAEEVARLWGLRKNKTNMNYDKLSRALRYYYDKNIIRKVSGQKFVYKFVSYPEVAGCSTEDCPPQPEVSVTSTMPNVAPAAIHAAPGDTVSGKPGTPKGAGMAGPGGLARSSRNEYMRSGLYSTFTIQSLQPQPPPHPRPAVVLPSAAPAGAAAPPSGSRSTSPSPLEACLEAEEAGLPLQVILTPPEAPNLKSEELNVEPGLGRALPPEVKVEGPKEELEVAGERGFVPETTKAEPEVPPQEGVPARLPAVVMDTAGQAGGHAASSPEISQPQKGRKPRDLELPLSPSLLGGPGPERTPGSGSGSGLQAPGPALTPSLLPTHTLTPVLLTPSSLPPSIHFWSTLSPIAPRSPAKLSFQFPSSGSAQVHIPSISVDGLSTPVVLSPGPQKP
The following applies: protein: recombinant; tags: N-terminal GST; dsDNA, one strand shown. Summed up: as §1

The target of assay [3] is T3, GABPA (Homo sapiens, UniProt Q06546 1-454).
T3 sequence: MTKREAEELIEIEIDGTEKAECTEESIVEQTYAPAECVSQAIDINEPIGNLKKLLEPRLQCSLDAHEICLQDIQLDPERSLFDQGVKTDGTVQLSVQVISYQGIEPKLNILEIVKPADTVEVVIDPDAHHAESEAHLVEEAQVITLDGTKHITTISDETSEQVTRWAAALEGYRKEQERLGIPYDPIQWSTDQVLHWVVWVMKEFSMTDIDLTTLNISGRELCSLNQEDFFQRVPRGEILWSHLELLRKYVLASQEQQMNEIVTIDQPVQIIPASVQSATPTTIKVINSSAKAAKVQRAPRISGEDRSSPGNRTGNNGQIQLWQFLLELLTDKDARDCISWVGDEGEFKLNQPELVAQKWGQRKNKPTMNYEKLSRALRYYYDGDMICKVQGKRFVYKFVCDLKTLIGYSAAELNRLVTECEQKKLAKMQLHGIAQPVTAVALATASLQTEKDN
The following applies: protein: recombinant; tags: N-terminal GST; dsDNA, one strand shown. Summed up: as §1

Assay [4] concerns the target ELF1 (Homo sapiens, UniProt P32519 1-619). As to conditions: protein: recombinant; tags: N-terminal GST; dsDNA, one strand shown. Summed up:
as §1

Assay [5] addresses T4, EHF (Homo sapiens, UniProt Q9NZC4 1-300).
T4 sequence: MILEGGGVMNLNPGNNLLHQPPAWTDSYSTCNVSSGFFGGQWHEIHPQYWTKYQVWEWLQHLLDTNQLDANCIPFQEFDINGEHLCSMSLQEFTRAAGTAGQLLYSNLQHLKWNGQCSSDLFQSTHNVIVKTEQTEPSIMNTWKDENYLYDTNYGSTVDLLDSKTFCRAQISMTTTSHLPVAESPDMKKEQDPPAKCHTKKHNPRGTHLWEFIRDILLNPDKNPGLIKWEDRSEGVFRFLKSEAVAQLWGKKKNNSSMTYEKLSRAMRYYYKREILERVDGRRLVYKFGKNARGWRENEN
As to conditions: protein: recombinant; tags: N-terminal GST; dsDNA, one strand shown. The method, boiled down: as §1

For assay [6], the target named is SPIB (Homo sapiens, UniProt Q01892 1-262). As to conditions: protein: recombinant; tags: N-terminal GST; dsDNA, one strand shown. Summed up:
as §1

For assay [7], the target named is T5, ELK3 (Homo sapiens, UniProt P41970 1-407).
T5 sequence: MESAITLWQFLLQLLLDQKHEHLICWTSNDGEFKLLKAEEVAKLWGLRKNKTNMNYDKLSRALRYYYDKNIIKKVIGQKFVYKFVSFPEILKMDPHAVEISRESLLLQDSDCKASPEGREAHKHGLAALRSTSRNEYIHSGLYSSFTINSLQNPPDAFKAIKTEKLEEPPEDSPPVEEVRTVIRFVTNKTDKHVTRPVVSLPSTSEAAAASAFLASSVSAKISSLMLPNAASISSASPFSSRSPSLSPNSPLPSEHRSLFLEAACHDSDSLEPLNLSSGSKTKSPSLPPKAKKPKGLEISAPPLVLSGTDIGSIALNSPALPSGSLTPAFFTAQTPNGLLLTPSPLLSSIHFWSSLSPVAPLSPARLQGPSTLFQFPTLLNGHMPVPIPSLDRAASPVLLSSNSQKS
The following applies: protein: recombinant; tags: N-terminal GST; dsDNA, one strand shown. The method, boiled down:
as §1

The target in assay [8] is T6, FEV (Homo sapiens, UniProt Q99581 1-238).
T6 sequence: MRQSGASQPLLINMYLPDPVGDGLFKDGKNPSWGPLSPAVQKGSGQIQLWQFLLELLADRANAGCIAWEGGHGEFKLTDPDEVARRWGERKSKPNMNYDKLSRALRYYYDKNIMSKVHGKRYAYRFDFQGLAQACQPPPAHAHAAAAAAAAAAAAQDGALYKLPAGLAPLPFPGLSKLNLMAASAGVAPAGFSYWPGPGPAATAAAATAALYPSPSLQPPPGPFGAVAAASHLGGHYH
As to conditions: protein: recombinant; tags: N-terminal GST; dsDNA, one strand shown. Summed up:
as §1

The target in assay [9] is ETV5 (Homo sapiens, UniProt P41161 1-510). The following applies: protein: recombinant; tags: N-terminal GST; dsDNA, one strand shown. The method, boiled down:
as §1

Assay [10] addresses HSF1 (Homo sapiens, UniProt Q00613 1-529). The following applies: protein: recombinant; tags: N-terminal GST; chain copies: 3; dsDNA, one strand shown. Summed up:
as §1

Assay [11] deals with T7, SPIC (Homo sapiens, UniProt Q8N5J4 1-248).
T7 sequence: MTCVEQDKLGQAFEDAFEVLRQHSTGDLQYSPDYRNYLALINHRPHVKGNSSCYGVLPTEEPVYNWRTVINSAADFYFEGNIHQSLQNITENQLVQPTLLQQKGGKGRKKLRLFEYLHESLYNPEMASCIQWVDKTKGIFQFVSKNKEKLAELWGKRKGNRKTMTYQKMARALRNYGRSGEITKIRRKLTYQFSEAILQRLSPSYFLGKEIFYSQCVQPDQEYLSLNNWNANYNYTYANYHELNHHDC
As to conditions: protein: recombinant; tags: N-terminal GST; dsDNA, one strand shown. Summed up:
as §1

For assay [12], the target named is ELF4 (Homo sapiens, UniProt Q99607 1-663). The following applies: protein: recombinant; tags: N-terminal GST; dsDNA, one strand shown. Summed up: as §1
Sequence of ELF4 (Q99607 whole entry): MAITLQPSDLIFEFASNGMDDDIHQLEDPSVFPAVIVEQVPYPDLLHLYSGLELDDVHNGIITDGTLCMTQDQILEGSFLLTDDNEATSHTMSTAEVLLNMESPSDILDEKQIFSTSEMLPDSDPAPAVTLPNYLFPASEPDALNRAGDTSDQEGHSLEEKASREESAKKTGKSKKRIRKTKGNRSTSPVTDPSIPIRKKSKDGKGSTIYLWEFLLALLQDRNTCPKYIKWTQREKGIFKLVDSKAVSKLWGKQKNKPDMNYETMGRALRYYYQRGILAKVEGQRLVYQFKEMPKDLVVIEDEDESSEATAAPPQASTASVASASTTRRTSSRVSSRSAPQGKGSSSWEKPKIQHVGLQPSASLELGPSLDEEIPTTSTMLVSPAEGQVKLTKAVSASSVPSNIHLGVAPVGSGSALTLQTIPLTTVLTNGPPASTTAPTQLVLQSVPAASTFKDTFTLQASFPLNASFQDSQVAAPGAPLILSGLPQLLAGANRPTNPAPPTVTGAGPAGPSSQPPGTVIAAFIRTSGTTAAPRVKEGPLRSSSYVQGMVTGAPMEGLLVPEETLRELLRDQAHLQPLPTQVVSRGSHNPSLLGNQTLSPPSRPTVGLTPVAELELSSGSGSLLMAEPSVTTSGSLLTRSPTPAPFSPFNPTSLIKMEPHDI
Assay [13] has as its target T8, ELK4 (Homo sapiens, UniProt P28324-2 1-405).
T8 sequence: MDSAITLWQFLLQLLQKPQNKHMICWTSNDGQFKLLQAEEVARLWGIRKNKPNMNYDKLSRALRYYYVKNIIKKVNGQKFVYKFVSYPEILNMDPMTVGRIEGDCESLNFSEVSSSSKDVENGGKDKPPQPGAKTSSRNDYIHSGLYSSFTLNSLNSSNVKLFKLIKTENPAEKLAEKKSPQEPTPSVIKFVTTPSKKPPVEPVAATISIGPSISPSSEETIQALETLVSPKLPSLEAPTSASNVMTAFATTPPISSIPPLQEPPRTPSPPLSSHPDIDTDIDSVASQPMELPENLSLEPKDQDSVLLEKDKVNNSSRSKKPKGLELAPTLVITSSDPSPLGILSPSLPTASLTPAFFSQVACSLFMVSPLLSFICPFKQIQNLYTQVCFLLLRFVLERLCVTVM
The following applies: protein: recombinant; tags: N-terminal GST; dsDNA, one strand shown. The method, boiled down: as §1

Assay [14] addresses T9, ETV2 (Homo sapiens, UniProt O00321 1-342).
T9 sequence: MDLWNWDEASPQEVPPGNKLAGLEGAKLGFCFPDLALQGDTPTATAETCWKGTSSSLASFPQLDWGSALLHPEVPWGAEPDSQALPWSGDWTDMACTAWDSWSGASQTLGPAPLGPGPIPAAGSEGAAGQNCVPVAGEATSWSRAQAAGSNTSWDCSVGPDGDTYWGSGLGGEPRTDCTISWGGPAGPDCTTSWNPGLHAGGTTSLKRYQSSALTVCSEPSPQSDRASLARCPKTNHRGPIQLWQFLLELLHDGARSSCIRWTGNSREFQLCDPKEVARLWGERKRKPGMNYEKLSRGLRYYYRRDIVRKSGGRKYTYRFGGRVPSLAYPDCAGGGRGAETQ
As to conditions: protein: recombinant; tags: N-terminal GST; dsDNA, one strand shown. The method, boiled down:
as §1

Assay [15] concerns the target CRX (Homo sapiens, UniProt O43186 1-299). The following applies: protein: recombinant; tags: N-terminal GST; dsDNA, one strand shown. Summed up: as §1
Assay [16] deals with ETV1 (Homo sapiens, UniProt P50549 1-477). The following applies: protein: recombinant; tags: N-terminal GST; dsDNA, one strand shown. Summed up: as §1
Sequence of ETV1 (P50549 whole entry): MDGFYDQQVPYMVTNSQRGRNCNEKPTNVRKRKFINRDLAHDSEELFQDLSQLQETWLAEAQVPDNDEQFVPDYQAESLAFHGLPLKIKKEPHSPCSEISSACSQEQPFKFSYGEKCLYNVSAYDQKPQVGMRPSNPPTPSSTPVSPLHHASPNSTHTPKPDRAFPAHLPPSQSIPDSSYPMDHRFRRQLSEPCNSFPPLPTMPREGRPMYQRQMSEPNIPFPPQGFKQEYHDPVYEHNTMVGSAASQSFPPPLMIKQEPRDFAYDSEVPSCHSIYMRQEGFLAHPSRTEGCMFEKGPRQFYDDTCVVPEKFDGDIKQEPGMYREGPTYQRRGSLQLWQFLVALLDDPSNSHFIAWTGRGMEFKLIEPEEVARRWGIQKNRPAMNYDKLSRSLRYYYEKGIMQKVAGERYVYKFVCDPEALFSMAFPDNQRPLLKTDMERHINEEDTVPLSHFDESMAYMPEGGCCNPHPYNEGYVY
Assay [17] has as its target T10, ERG (Homo sapiens, UniProt P11308 1-479).
T10 sequence: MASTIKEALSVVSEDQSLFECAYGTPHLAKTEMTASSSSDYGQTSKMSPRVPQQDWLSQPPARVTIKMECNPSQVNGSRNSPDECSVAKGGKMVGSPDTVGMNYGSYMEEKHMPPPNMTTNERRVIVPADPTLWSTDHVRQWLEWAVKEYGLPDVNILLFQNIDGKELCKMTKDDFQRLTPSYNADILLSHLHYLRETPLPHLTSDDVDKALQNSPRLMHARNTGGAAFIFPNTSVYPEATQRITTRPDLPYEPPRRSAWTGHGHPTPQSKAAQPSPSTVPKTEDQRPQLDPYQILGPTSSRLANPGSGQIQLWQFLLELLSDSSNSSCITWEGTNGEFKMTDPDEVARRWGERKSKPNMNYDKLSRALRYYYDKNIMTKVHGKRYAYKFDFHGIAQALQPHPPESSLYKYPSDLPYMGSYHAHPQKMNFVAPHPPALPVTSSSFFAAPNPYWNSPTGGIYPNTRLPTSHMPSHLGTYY
The following applies: protein: recombinant; tags: N-terminal GST; dsDNA, one strand shown. Summed up:
as §1

Assay [18] addresses SPI1 (Homo sapiens, UniProt P17947 1-270). As to conditions: protein: recombinant; tags: N-terminal GST; dsDNA, one strand shown. Summed up:
as §1

Sequence of HSF1 (Q00613 whole entry): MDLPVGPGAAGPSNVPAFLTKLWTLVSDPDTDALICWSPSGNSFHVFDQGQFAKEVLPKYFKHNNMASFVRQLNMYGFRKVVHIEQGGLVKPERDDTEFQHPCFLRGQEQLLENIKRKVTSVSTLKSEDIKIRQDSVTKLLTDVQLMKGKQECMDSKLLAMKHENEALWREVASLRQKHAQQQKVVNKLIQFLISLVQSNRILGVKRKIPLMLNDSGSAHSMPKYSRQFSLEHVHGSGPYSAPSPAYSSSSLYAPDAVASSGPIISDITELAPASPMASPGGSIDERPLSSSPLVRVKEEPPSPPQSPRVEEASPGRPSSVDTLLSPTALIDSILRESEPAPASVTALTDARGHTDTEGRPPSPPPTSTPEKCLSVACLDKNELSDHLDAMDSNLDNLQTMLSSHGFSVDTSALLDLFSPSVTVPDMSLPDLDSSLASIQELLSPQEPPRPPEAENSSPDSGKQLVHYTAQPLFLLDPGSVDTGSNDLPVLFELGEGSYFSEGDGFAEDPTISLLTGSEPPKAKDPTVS
Sequence of CRX (O43186 whole entry): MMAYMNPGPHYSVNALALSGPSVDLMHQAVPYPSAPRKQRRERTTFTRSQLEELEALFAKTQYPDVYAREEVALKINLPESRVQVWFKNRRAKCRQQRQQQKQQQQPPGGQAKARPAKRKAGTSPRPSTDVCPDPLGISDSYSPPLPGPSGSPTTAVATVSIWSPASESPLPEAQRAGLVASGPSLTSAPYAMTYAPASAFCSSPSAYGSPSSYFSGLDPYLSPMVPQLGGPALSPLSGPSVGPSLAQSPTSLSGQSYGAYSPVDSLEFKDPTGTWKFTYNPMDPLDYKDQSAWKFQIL
Sequence of ETV5 (P41161 whole entry): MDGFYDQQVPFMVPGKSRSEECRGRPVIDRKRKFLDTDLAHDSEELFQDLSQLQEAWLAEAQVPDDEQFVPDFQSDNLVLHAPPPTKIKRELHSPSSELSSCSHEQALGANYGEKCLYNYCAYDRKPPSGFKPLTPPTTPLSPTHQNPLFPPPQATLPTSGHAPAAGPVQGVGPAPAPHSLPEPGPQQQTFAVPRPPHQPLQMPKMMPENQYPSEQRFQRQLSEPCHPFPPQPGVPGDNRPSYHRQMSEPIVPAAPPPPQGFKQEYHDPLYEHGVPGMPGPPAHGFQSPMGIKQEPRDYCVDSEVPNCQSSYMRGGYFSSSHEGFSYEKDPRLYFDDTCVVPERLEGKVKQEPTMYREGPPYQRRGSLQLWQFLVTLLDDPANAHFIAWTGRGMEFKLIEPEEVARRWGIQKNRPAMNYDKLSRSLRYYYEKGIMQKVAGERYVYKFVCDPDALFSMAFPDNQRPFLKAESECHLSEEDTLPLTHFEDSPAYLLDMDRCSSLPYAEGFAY
Sequence of ELF1 (P32519 whole entry): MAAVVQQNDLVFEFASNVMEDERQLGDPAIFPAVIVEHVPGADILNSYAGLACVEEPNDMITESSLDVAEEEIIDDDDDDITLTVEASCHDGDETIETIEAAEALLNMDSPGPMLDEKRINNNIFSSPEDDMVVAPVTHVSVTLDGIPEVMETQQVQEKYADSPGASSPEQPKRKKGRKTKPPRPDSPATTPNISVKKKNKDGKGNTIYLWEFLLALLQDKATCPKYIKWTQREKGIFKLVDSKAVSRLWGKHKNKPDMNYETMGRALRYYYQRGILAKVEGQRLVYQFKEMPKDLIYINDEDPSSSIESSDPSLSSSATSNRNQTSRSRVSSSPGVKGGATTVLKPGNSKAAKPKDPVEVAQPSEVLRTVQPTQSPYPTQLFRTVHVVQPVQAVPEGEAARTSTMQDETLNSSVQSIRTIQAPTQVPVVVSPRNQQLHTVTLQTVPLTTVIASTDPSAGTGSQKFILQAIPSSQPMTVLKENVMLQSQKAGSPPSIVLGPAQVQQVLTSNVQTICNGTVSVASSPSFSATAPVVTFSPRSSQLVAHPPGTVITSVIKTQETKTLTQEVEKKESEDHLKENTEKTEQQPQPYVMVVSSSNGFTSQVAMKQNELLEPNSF
Sequence of SPIB (Q01892 whole entry): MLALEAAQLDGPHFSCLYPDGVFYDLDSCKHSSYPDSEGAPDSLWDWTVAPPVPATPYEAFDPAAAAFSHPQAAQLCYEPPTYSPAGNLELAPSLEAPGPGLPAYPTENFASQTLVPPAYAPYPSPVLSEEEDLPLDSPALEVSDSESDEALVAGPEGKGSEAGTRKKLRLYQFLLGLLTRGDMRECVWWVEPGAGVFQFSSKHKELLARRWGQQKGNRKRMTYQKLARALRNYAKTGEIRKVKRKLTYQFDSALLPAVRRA

Consider CAGAAT, for which the binding signal in assay [1] is 1 fold enrichment (6-mer frequency, TF over GST control); in [2], 1.01 fold enrichment (6-mer frequency, TF over GST control); in assay [3], 1.02 fold enrichment (6-mer frequency, TF over GST control); in assay [4] it was 1.03 fold enrichment (6-mer frequency, TF over GST control); in [5] it was 1.05 fold enrichment (6-mer frequency, TF over GST control); in [6], 1.05 fold enrichment (6-mer frequency, TF over GST control). Also, the binding signal in assay [7] is 1.01 fold enrichment (6-mer frequency, TF over GST control); in [8], 1.05 fold enrichment (6-mer frequency, TF over GST control); in assay [9], 1.01 fold enrichment (6-mer frequency, TF over GST control); in assay [10], 2.05 fold enrichment (6-mer frequency, TF over GST control); in assay [11] it was 1.01 fold enrichment (6-mer frequency, TF over GST control); in [12], 1.13 fold enrichment (6-mer frequency, TF over GST control). The binding signal in [13] is 1.05 fold enrichment (6-mer frequency, TF over GST control); in [14], 1.13 fold enrichment (6-mer frequency, TF over GST control); in assay [15] it was 1.34 fold enrichment (6-mer frequency, TF over GST control); in assay [16], 1.04 fold enrichment (6-mer frequency, TF over GST control).

With TATTAG, the binding signal is 1.05 fold enrichment (6-mer frequency, TF over GST control) in assay [1]; 1.03 fold enrichment (6-mer frequency, TF over GST control) in assay [2]; 1.07 fold enrichment (6-mer frequency, TF over GST control) in [17]; 1.02 fold enrichment (6-mer frequency, TF over GST control) in [5]; 1.09 fold enrichment (6-mer frequency, TF over GST control) in assay [18]; 1.18 fold enrichment (6-mer frequency, TF over GST control) in [7]. For the same sequence, the binding signal in assay [8] was 1.02 fold enrichment (6-mer frequency, TF over GST control); in assay [9], 1.04 fold enrichment (6-mer frequency, TF over GST control); in assay [10] it was 1.42 fold enrichment (6-mer frequency, TF over GST control); in assay [11] it was 1.13 fold enrichment (6-mer frequency, TF over GST control); in assay [12] it was 1.05 fold enrichment (6-mer frequency, TF over GST control); in [13] it was 1.04 fold enrichment (6-mer frequency, TF over GST control). The binding signal in [14] is 1.23 fold enrichment (6-mer frequency, TF over GST control); in assay [15] it was 1.94 fold enrichment (6-mer frequency, TF over GST control); in assay [16], 1.12 fold enrichment (6-mer frequency, TF over GST control).
